Measured values: PubChem BioAssay AID2315 (National Center for Advancing Translational Sciences (NCATS), 2010)
Screen size: about 290,000 compounds; about 27,000 (9.3%) were called active. No stated cut-off is given here; in the data, active means inhibition mostly above about 28% (no sharp cut-off); inactive means mostly below about 43%. Many of the other results were omitted from the sample, so actives are more common in it than they were.

Experiment: A qHTS for Small Molecule Inhibitors of Shiga Toxin; further: 0% is about no effect
Conditions: Vero cells, Shiga toxin protein synthesis inhibition reporter; at 38.7 µM, active compounds read high

Row | Structure (SMILES) | inhibition
1 | Cc1c(C)c2c(OCC(=O)NCCCO)cc3c(c2oc1=O)CCC(C)(C)O3 | -7.03% (inactive)
2 | COc1cccc(NS(=O)(=O)c2ccc(-c3coc(C)n3)cc2)c1 | -7.18% (inactive)
3 | CN1CCN(Cc2nc3cc(NC(=O)COc4ccc([N+](=O)[O-])cc4)ccc3n2C)CC1 | -2.13% (inactive)
4 | Cc1cccc(-c2nc3ccc(C(=O)NCCN4CCN(C)CC4)cc3nc2-c2cccc(C)c2)c1 | -22.4% (inactive)
5 | Cc1cc(-c2nnc(SCC(=O)Nc3ccc(S(N)(=O)=O)cc3)n2N)n[nH]1 | -4.71% (inactive)
6 | O=C1CCNCCN1[C@H](CO)Cc1ccccc1 | -8.58% (inactive)
7 | CN(CCC(=O)Nc1cc(S(=O)(=O)N(C)C)ccc1Cl)CC(=O)Nc1ccc(F)cc1 | 1.75% (inactive)
8 | CCCCCCC(=O)N(O)C1CC(=O)N(c2ccccc2)C1=O (configuration not stated) | -2.28% (inactive)
9 | Cc1ccc(/C=N/NC(=S)Nc2cccc(S(=O)(=O)N(C)C)c2)o1 | 40.8% (inactive)
10 | CC(=O)c1ccc(NC(=O)CCNS(=O)(=O)c2cc(Br)cnc2N)cc1 | -8.28% (inactive)
11 | COc1cccc(-c2nc3cc(C)ccc3o2)c1 | 65% (active)
12 | CCCCSc1nnc(-c2ccc(NC(=O)CC)cc2)n1C | -10.7% (inactive)
13 | COc1cc(SC)ccc1C(=O)N(Cc1ccccc1)c1ccccc1 | -14.7% (inactive)
14 | CC(C)CN(CC(C)C)C(=O)CN1c2cccc3cccc(c23)S1(=O)=O | 2.89% (inactive)
15 | Clc1ccccc1CSc1nnc(-c2ccco2)c(-c2ccco2)n1 | -3.95% (inactive)
16 | O=C(Cc1cccc2ccccc12)NNC(=O)Nc1ccc(Cl)cc1 | 62.1% (inactive)
17 | Nc1nc(CC(=O)CSc2ccc(Cl)cc2)nc(Nc2ccc(F)cc2)n1 | -6.2% (inactive)
18 | COc1ccc(-n2ncc3c(N4CCc5ccccc54)ncnc32)cc1 | 105% (active)
19 | COc1cc(OC)c(C(=O)NC2CCCCCC2)cc1OC | -10.7% (inactive)
20 | O=C(/C=C/c1ccc(Cl)cc1Cl)NCc1ccco1 | 94.1% (active)
21 | CC(=O)Nc1ccc(S(=O)(=O)N2N=NC3C2C2CC4C3(CN(C(=O)OC(C)(C)C)S4(=O)=O)O2)cc1 (configuration not stated) | 19.4% (inactive)
22 | Cc1c(C(=O)NC(=S)NCc2cccnc2)oc2ccccc12 | -22.1% (inactive)
23 | CN(C)/C=C(/C(=O)c1ccc(Cl)cc1)S(=O)(=O)c1ccccc1 | 64.1% (active)
24 | Cc1cccc(NC(=S)NC23CN4CN(CN(C4)C2)C3)c1 | -10.3% (inactive)
25 | Cc1cc(NC(=O)COC(=O)c2ccc(F)c(S(=O)(=O)N3CCOCC3)c2)no1 | -2.48% (inactive)
26 | COc1ccnc2c1c(=O)n(Cc1cccc(F)c1)c(=O)n2C | -2.76% (inactive)
27 | Cc1cc(=O)n2nc(N3CCCC(C(=O)NCc4ccc(Cl)cc4)C3)sc2n1 (configuration not stated) | -10.3% (inactive)
